Out of some 2,400 compounds screened, about 220 (9.2%) were called active.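 The calls were made as follows: active = signal change above the mean of dofetilide-free buffer controls plus 3 SD, so a positive margin; inactive = the rest.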 For the sample, actives were picked, then their nearest neighbours and some compounds at random.
Assay: nonspecific flux effects in parental CHO-K1, confirmation, counter-screen for hERG block protection project, cell-based, CHO-K1 parental line, FluxOR thallium flux (AID 1839);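 also: compounds applied alone with no dofetilide to cells lacking hERG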
Conditions: CHO-K1 parental cells, FluxOR thallium flux fluorescence; at 10 µM

Row | Structure (SMILES) | signal change vs control minus 3*SD hit threshold (margin above threshold, higher = more increase)
1 | CC(=O)N1c2ccc(N=Cc3cc(Br)cc(Br)c3O)cc2CC1C (stereo not given) | 1.6% (active)
2 | CCN(CCCn1c(=S)[nH]c2ncccc2c1=O)c1ccccc1 | -29.7% (inactive)
3 | COc1ccc(C(=O)NNC(=O)C(=O)Nc2ccc(C)cc2)cc1 | -5.7% (inactive)
4 | O=S(=O)(Nc1ccc(Cc2ccncc2)cc1)c1ccc(Cl)c(Cl)c1 | -33.7% (inactive)
5 | O=C(NC(=S)NCc1ccc(-c2nc3ccccc3s2)cc1)c1ccco1 | -21.2% (inactive)
6 | COc1cc(OC)cc(C(=O)NNC(=O)C(=O)Nc2cc(OC)c(Cl)cc2OC)c1 | 23.8% (active)
7 | COc1ccccc1Cn1c(=S)[nH]c2ccc(Br)cc2c1=O | -15.7% (inactive)
8 | CCc1ccc(C(C)NC(=O)c2ccc(F)cc2)cc1 (stereo not given) | -6.8% (inactive)
9 | O=C(C1CC(=O)N(c2ccc3c(c2)OCCO3)C1)N1CCCC(C(F)(F)F)C1 (stereo not given) | -31.3% (inactive)
10 | CCOC(=O)C1=NN(C(=O)c2ccc(OC)cc2)C(O)(c2ccc(Cl)cc2)C1 (stereo not given) | 14.4% (active)
11 | O=c1c2ccccc2[nH]c(=S)n1CCc1ccccc1 | 5.9% (active)
12 | COc1ccc(NC(=S)NC(=O)c2csnn2)cc1 | 9.6% (active)
13 | CCCCSc1nnc(CCC)n1N | -30.7% (inactive)
14 | COc1ccc(-c2cc(C(=O)N3CCCC3)no2)cc1OC | -5.8% (inactive)
15 | O=c1c2ccc(Cl)cc2nc(-c2ccc([N+](=O)[O-])cc2)n1O | -15.4% (inactive)
16 | CC(/C=C1\SC(=S)N(c2ccc(C(=O)O)cc2)C1=O)=C\c1ccccc1 | -40.7% (inactive)
17 | CCOC(=O)c1sc2nc(Cc3ccc(Cl)cc3)[nH]c(=S)c2c1C | -19.8% (inactive)
18 | CN(C)CCOC(=O)C1(c2ccccc2)CCCC1 | -31.9% (inactive)
19 | S=c1nc(-c2ccccc2)c(-c2ccccc2)n[nH]1 | -37% (inactive)
20 | O=C(Nc1nc(-c2ccccc2)c(-c2ccccc2)o1)c1ccc(F)cc1 | -18.6% (inactive)
21 | O=C(NC(=S)Nc1nc(-c2ccc(Br)cc2)cs1)c1ccco1 | -20.8% (inactive)
22 | CCCCC(=O)Nc1ccc(NCc2ccc(C)s2)cc1 | -5.7% (inactive)

Row | Structure (SMILES) | signal change vs control minus 3*SD hit threshold (margin above threshold, higher = more increase)
23 | O=C(NC(=S)Nc1cccc([N+](=O)[O-])c1)c1ccco1 | -40.6% (inactive)
24 | CC1(C)CC2CC(C)(CN2C(=S)NC(=O)c2ccccc2Cl)C1 (stereo not given) | -14.7% (inactive)
25 | COc1ccc(OC)c(NC(=S)NC(=O)c2ccc(Br)o2)c1 | -21.4% (inactive)
26 | CCOc1cc(N2CCOCC2)c(OCC)cc1NC(=O)Cn1nc(C)c([N+](=O)[O-])c1C | -22.7% (inactive)
27 | N=C1S/C(=C\c2ccc(-c3cccc(Cl)c3)o2)C(=O)N1c1nccs1 | -18.8% (inactive)
28 | O=C(NC(=S)N(CCCCO)C1CCCCC1)c1sc2ccccc2c1Cl | -27.6% (inactive)
29 | O=C1NC(=S)/C(=C\c2ccc(-c3ccccc3Cl)o2)S1 | -34.6% (inactive)
30 | CCOC(=O)c1sc2ncnc(NCC(c3cccs3)N(C)C)c2c1C (stereo not given) | 3.3% (active)
31 | Cc1c(-c2ccn[nH]2)cc(NC(=O)c2ccc(Cl)cc2)c(=O)n1N | -40% (inactive)
32 | Cc1ccc(-c2cc(-c3n[nH]c(=S)o3)c3ccccc3n2)cc1 | -2.6% (inactive)
33 | CCc1ccc(C(=O)NNC(=O)c2ccc(=O)n(C)n2)cc1 | -31% (inactive)
34 | O=C(NC(=S)N1CCc2ccccc21)c1ccco1 | -18.3% (inactive)
35 | S=c1[nH]nc(-c2cccs2)n1/N=C/c1c(Cl)cccc1Cl | -17.3% (inactive)
36 | COc1ccc(/C=C/c2cc(=O)c3cc(Cl)ccc3o2)cc1 | -32.9% (inactive)
37 | C=CCn1c(=S)[nH]c2ccc(Br)cc2c1=O | -17.4% (inactive)
38 | CC(C)(C)Cc1nnc(NC(=O)c2ccco2)s1 | -32.3% (inactive)
39 | CCOc1ccccc1NC(=O)C(=O)CC(=O)c1cccc(OC)c1 | -25.9% (inactive)
40 | Cc1nnc2ccc(-c3cccc(NC(=O)c4ccc(Cl)nc4)c3)nn12 | -41.7% (inactive)
41 | O=C(c1c(O)c2ccccc2oc1=O)C1CCCCC1 | -22% (inactive)
42 | COc1ccc(-c2csc(NC(=S)NC(=O)c3ccco3)n2)cc1Br | -15.8% (inactive)
43 | COc1ccccc1N=Nc1ccc(O)c2ncccc12 | -39% (inactive)
44 | Cc1ccccc1NC1=NC(=S)N(c2ccccc2)C12CCCCC2 | -2.6% (inactive)

Row | Structure (SMILES) | signal change vs control minus 3*SD hit threshold (margin above threshold, higher = more increase)
45 | COc1ccc(CCn2c(S)nc3ccccc3c2=O)cc1 | -22.5% (inactive)
46 | CCCN1C(=O)/C(=C/c2ccc3c(c2)OCO3)NC1=S | -21.2% (inactive)
47 | CCOc1ccccc1NC(=S)NC(=O)c1ccco1 | -16.7% (inactive)
48 | Cc1cc2ccccn2c1C(=S)NC(=O)c1ccccc1 | 2.8% (active)
49 | Cc1ccc(C(=O)NNC(=S)NC(=O)c2ccccc2)cc1 | -43.2% (inactive)
50 | CC(C)C1Cc2c(sc3[nH]c(=S)n(Cc4ccccc4)c(=O)c23)CO1 (stereo not given) | -10.8% (inactive)
51 | O=C(NC(=S)N(CC1CCC1)CC1CCCO1)c1cccc([N+](=O)[O-])c1 (stereo not given) | -12.6% (inactive)
52 | O=c1c2cc(Br)ccc2nc(-c2ccc([N+](=O)[O-])cc2)n1O | 6.7% (active)
53 | CCOC(=O)NC(=S)Nc1ccc(C(C)(C)C)cc1 | -14.3% (inactive)
54 | CCNC(=S)N/N=C1\C(=O)c2cccc3cccc1c23 | -16.8% (inactive)
55 | CC1CCc2c(sc3[nH]c(=S)n(C)c(=O)c23)C1 (stereo not given) | 23.8% (active)
56 | CCN(CC)C(=S)NC(=O)c1ccc(Cl)cc1Cl | 3.8% (active)
57 | CCOC(=O)CC(=O)CSc1nc2c(C)c(C)ccc2cc1C | -25% (inactive)
58 | COc1cccc(-n2nc(C(=O)O)c3ccccc3c2=O)c1 | 4.7% (active)
59 | CCOC(=O)C1=NN(C(=O)c2ccc(C)cc2)C(O)(c2ccc(Cl)cc2)C1 (stereo not given) | 50.6% (active)
60 | CCC1CCCCN1C(=S)NC(=O)c1cccc([N+](=O)[O-])c1 (stereo not given) | -12.4% (inactive)
61 | O=C(c1cccs1)N1CCN(C23CC4CC(CC(C4)C2)C3)CC1 | -34.9% (inactive)
62 | O=C(O)c1ccc2c(c1)C(=O)N(c1cc([N+](=O)[O-])ccn1)C2=O | -24.2% (inactive)
63 | NC(=O)C1CCN(C(=O)c2cc3c(s2)CCCC3)CC1 | -20.8% (inactive)
64 | O=C(COc1ccc(Cl)cc1)NNC(=O)C(=O)NC1CCCCC1 | -26.3% (inactive)
65 | O=[N+]([O-])c1ccc(Nc2ccccc2F)nc1 | -20.1% (inactive)

— PubChem BioAssay AID1839 (Johns Hopkins Ion Channel Center, 2009)
